Our source for the Potency and activity change, negative = cytotoxicity values is PubChem BioAssay (Tox21).

Each structure is given as a SMILES string. Inconclusive results are not listed. A call without a number means that no potency is given here. Active and inactive are the calls of the source. Calls follow the shape of the dose curve; as a rule, active = well fitted cell-killing curve with a large enough effect in the repeat runs; inconclusive = weak or mixed curves, or effect the other way; inactive = flat fitted curve, though single readings scatter.
Potency is read from the fitted curve at half-maximal effect.

This assay can be described thus: Nuclear factor erythroid 2-related factor 2/antioxidant responsive element (Nrf2/ARE) small molecule agonists: qHTS cell viability counter screen in human keratinocytes (AID 1919968). Also: nearly all actives have a fitted effect of over 55% in size. The conditions noted are these: KeratinoSens HaCaT ARE cells viability, CellTiter-Fluor, 24 h; series mostly up to 92.4 µM. The text has this:
U.S. Tox21 Program National Center for Advancing Translational Sciences [NCATS] Division of Preclinical Innovation [DPI] U.S. Environmental Protection Agency [EPA] National Institutes of Environmental Health Sciences [NIEHS] National Toxicology Program [NTP] U.S. Food and Drug Administration [FDA] Tox21 Assay Overview: Oxidative stress has been implicated in the pathogenesis of a variety of diseases ranging from cancer to neurodegeneration. The antioxidant response element (ARE) signaling pathway plays an important role in the amelioration of oxidative stress. The KeratinoSens (Givaudan, Switzerland) is an in vitro test method which quantifies luciferase induction as a measure of activation of Keap1-Nrf2-antioxidationt/electrophile response element (ARE) dependant pathway in HaCaT human keratinocytes stably transfected with a selectable plasmid. The KeratinoSens assay is a cell-based assay with a reporter cell line to detect potential skin sensitizers by their ability to induce the Nrf2/ARE-response. The activation of the report gene under culture conditions can be detected by ONE-Glo Luciferase Assay System (Promega, Madison, WI). This cell line has been used to screen the Tox21 10K compound library to identify agonists that induce oxidative stress. The cytotoxicity of the Tox21 compound library against the KS-ARE cell line was tested in parallel by measuring the cell viability using CellTiter- Fluor assay system (Promega, Madison, WI) in the same wells.
Tox21 Assay Protocol Summary: HaCaT derived cell line KeratinoSens were dispensed at 1,500 cells/5uL/well in 1536-well white wall/solid bottom plates using a Multidrop Combi (ThermoFisher Scientific, Waltham, MA) dispenser. After the assay plates were incubated at 37 C/5% CO2 for 5 h, 23 nL of compounds dissolved in DMSO, positive controls or DMSO only was transferred to the assay plate by a pintool workstation (Kalypsys, San Diego, CA). The plates were incubated at 37 C/5% CO2 for 23 h, followed by addition of 1uL/well of CellTiter-Fluor reagent into the assay plates using a Flying Reagent Dispenser (Aurora Discovery, San Diego, CA) for cell viability readout that measures cytotoxicity. After 1 h incubation at 37 C/5% CO2 the fluorescence intensity was measured using a ViewLux (PerkinElmer, Shelton, CT) plate reader.
A general note: Quantitative high-throughput screening tests each substance at several concentrations.
For the compound `CCN(CCC#N)c1ccc(N=Nc2ccc([N+](=O)[O-])cc2)cc1`, the Potency entry was “inactive”.
Same read-out and setting: then `CC(O)COC(C)(C)C` (stereo not given), with “inactive”; and `CCC(=O)O[C@]1(C(=O)CCl)[C@@H](C)C[C@H]2[C@@H]3CCC4=CC(=O)C=C[C@]4(C)[C@@]3(F)[C@@H](O)C[C@@]21C`, with “inactive”; and `CC(=O)N[C@@H](CCC(N)=O)C(=O)O`, with “inactive”.
On the same count and under the same terms, in the case of `CC(C(=O)O)c1cccc(Oc2ccccc2)c1` (stereo not given) it was “inactive”.
The same measure, in the same setting: then `Cc1ccc(/C=N/n2c(-c3ccccc3)csc2=S)cc1`, with “inactive”; and `COC(=O)c1cc(C(=O)OC)cc(S(=O)(=O)O)c1`, with “inactive”.
Turning to `O=C(O)c1cn(C2CC2)c2cc(Cl)c(F)cc2c1=O`, the Potency result was “inactive”.
Same read-out and setting: in the case of `C=CC1CO1` (stereo not given) it was “inactive”; in that of `CCOC(=O)COc1ccc(C)cc1`, “inactive”; in that of `COc1cc(O)cc(O)c1`, “inactive”.
`Cc1ccccc1C(=O)Nc1ccc(C(=O)N2CCCC(N(C)C)c3ccccc32)cc1` (stereo not given): the Potency result is “inactive”.
With `CC(C)C[C@@H](N)C(=O)O`, the activity change, negative = cytotoxicity was 2.62% [at 19 µM] (inactive).
For the compound `NC(CO)C(=O)NNCc1ccc(O)c(O)c1O` (stereo not given), the Potency result is “inactive”.
Still for that read-out and setting: in the case of `CCCCCCC(O)CO` (stereo not given) it was “inactive”.
The same measure, in the same setting: then `CCCCCCCC1CCCC1=O` (stereo not given), with “inactive”; and `COc1cc(C)ccc1C(C)C`, with “inactive”; and `COc1cc(-c2ccc(N=C=O)c(OC)c2)ccc1N=C=O`, with “inactive”.
Still for that read-out and setting: in the case of `C=C[C@@H](C)CCC=C(C)C` it was “inactive”.
Turning to `CC(C)C(=O)OCc1ccccc1`, the Potency entry is “inactive”.
Still for that read-out and setting: in the case of `CCCCCCCCCCCCCC[n+]1ccccc1` it was 27.3 µM (active); in that of `COC(=O)CCCCC(CCSS/C(CCO)=C(\C)N(C=O)Cc1cnc(C)nc1N)SC(C)=O` (stereo not given), “inactive”; in that of `CCN(CC)CCNC(=O)c1cc(Br)c(N)cc1OC`, “inactive”.
As to `C[C@@H]1CN(c2c(F)c(N)c3c(=O)c(C(=O)O)cn(C4CC4)c3c2F)C[C@H](C)N1`, the activity change, negative = cytotoxicity was 1.83% [at 19 µM] (inactive).
Consider `CCC(C)N(C)C(=O)c1cc2ccccc2c(-c2ccccc2Cl)n1` (stereo not given), for which the Potency entry is “inactive”.
Still for that read-out and setting: in the case of `Clc1nnc(Cl)c2ccccc12` it was “inactive”; in that of `CCCCCCCCCCCCCC(=O)OCC(O)CO` (stereo not given), “inactive”.
Consider `[O]=[Bi]`, for which the activity change, negative = cytotoxicity is 4.16% [at 8.39 µM] (inactive).
Same read-out and setting: then `C[C@@H]1CC[C@@]2(OC1)O[C@H]1C[C@H]3[C@@H]4CC[C@H]5C[C@@H](O)CC[C@]5(C)[C@H]4CC(=O)[C@]3(C)[C@H]1[C@@H]2C`, with -14.4% [at 8.39 µM] (inactive).
Take `CCCCCCCCOC(C)=O`: the Potency entry is “inactive”.
The same measure, in the same setting: in the case of `CCN(CC)CCSC(=O)C(c1ccccc1)c1ccccc1` it was “inactive”.
On the same count and under the same terms, then `C[N+](C)(C)CC(O)CC(=O)[O-]` (stereo not given), with “inactive”; and `OC(CCCN1CCCCC1)(c1ccccc1)c1ccccc1`, with “inactive”; and `O=C(c1ccc(F)cc1)C1CCN(CCn2c(=O)[nH]c3ccccc3c2=O)CC1`, with “inactive”.
On the same count and under the same terms, then `Cc1nnc(C(=O)NC(C)(C)c2nc(C(=O)NCc3ccc(F)cc3)c(O)c(=O)n2C)o1`, with “inactive”; and `COC(=O)[C@H]1[C@H]2C[C@@H]3c4[nH]c5cc(OC)ccc5c4CCN3C[C@H]2C[C@@H](OC(=O)COc2ccc(OC)cc2)[C@@H]1OC`, with “inactive”.
For the compound `O=P(O)(O)C(O)(Cc1cccnc1)P(=O)(O)O`, the Potency result is “inactive”.
Same read-out and setting: in the case of `O=C(O)Cc1ccc(-c2ccccc2)cc1` it was “inactive”; in that of `CC(=O)CC(C)C`, “inactive”.
The same measure, in the same setting: then `OCC(CBr)(CBr)CBr`, with “inactive”.
